{
  "source": "PubChem BioAssay (Tox21)",
  "note": "“And” between values parts separate entries of the source, which are not always exact repeats. Equal values may be shown once. Inconclusive results are not listed. A call without a number means that no potency is given here. Some compounds were tested as several samples or in several runs, with calls that do not always agree. The source made the active and inactive calls. Calls come from the whole dose curve. Potency is the fitted concentration of half-maximal effect.",
  "data": [
    {"experiment": "qHTS assay to identify small molecule antagonists of the sonic hedgehog signaling (Shh) pathway (AID 1259369); note: nearly all actives have a fitted effect of over 45% in size", "settings": "NIH/3T3 Gli1-Luc reporter, Shh antagonist, luminescence 24 h; series mostly up to 92.4 µM; activity change, negative = inhibition: at the top concentration", "description": "U.S. Tox21 Program National Center for Advancing Translational Sciences [NCATS] NIH Chemical Genomics Center [NCGC] U.S. Environmental Protection Agency [EPA] National Institutes of Environmental Health Sciences [NIEHS] National Toxicology Program [NTP] U.S. Food and Drug Administration [FDA] Tox21 Assay Overview: The sonic hedgehog (Shh) pathway is essential for normal embryonic development. Dysregulation of the Shh pathway can cause severe developmental defects in organs. Therefore chemicals that interfere with the pathway are potential developmental toxicants. A cell line designated 3T3Gli1-Luc (DMB/OARSA/CFSAN/FDA, Laurel, MD), a NIH/3T3 derived clone containing stably integrated Gli1-Luc reporter is used to detect chemical interference of the Shh pathway, by changes in the expression of the firefly Luc gene under the control of the Gli1 transcriptional response element. This cell line was used to screen Tox21 libraries for identifying and prioritizing the potential developmental toxicants that interfere Shh pathway. Conditioned medium-stimulated mode was used to screen for chemicals inhibiting Shh signaling.\nTox21 Assay Protocol Summary: 3T3 Gli1-Luc cells were dispensed at 2,000 per well in 5uL of culture medium into white solid bottom 1536-well plates (Greiner Bio-One, Monroe, NC) using a Multidrop Combi (Thermo Scientific, Waltham, MA) dispenser. The assay plates were incubated at 37 C and 5% CO2 for 4hr, and then 23nL of compounds dissolved in DMSO and positive control were transferred using a Pintool station (Wako, San Diego, CA). The compound transfer was followed by the addition of 1ul conditioned medium or assay buffer using two separate tips of Flying Reagent Dispenser (FRD, Aurora Discovery, San Diego, CA). The assay plates were incubated at 37C and 5% CO2 for 24hr. For luciferase read, 4uL of Amplite Luciferase reporter gene assay reagent (AAT Bioquest, Inc. Sunnyvale, CA) was added to each well of the assay plates using FRD and incubated at room temperature for 30min. The luminescence signal was measured using a ViewLux plate reader (Perkin Elmer, Shelton, CT).", "values": [
      {"smiles": "OC[C@H]1O[C@@H](Oc2ccc(O)cc2)[C@H](O)[C@@H](O)[C@@H]1O", "Potency": "inactive"},
      {"smiles": "CN1CCCC1=O", "activity change, negative = inhibition": "0% (inactive)"},
      {"smiles": "CCCCCCCCCCCCCC(=O)O", "activity change, negative = inhibition": "-23% (inactive)"},
      {"smiles": "CCCCCNCCCCC", "Potency": "inactive"},
      {"smiles": "Clc1cccc(Cl)c1NC1=NCCN1", "Potency": "inactive"},
      {"smiles": "COc1ccc(N)c(OC)c1", "Potency": "9.31 µM (active)"},
      {"smiles": "Nc1nc(N)c2nc(-c3ccccc3)c(N)nc2n1", "Potency": "24.6 µM (active) and 30.6 µM (active)"},
      {"smiles": "COc1ccc([C@@H]2CC(=O)c3c(O)cc(O[C@@H]4O[C@H](CO[C@@H]5O[C@@H](C)[C@H](O)[C@@H](O)[C@H]5O)[C@@H](O)[C@H](O)[C@H]4O)cc3O2)cc1OC", "Potency": "inactive"},
      {"smiles": "C[n+]1ccn(CCO)c1", "Potency": "inactive"},
      {"smiles": "CCCCCC(C)=O", "Potency": "inactive and 27.3 µM (active)"},
      {"smiles": "CC(=O)OC[C@H]1O[C@@](COC(C)=O)(O[C@H]2O[C@H](COC(C)=O)[C@@H](OC(C)=O)[C@H](OC(C)=O)[C@H]2OC(C)=O)[C@@H](OC(C)=O)[C@@H]1OC(C)=O", "Potency": "inactive"},
      {"smiles": "CC/C(C)=N/O", "Potency": "inactive"},
      {"smiles": "CC(C)c1ccc(C(C)C)cc1", "Potency": "inactive"},
      {"smiles": "NC(=O)NC(N)=O", "Potency": "inactive"},
      {"smiles": "CCc1cccc(O)c1", "activity change, negative = inhibition": "2.32% (inactive)"},
      {"smiles": "COCN(COC)c1nc(N(COC)COC)nc(N(COC)COC)n1", "Potency": "inactive"},
      {"smiles": "CC(=O)OCCC(C)C", "Potency": "inactive"},
      {"smiles": "CCCCCCCCCCCC(=O)N(C)CC(=O)O", "Potency": "inactive"},
      {"smiles": "O=C1OC(=O)c2c(Cl)c(Cl)c(Cl)c(Cl)c21", "Potency": "inactive"},
      {"smiles": "O=Cc1ccc(CO)o1", "Potency": "inactive"},
      {"smiles": "Cc1ccc([N+](=O)[O-])cc1N", "Potency": "inactive"},
      {"smiles": "Oc1ccc(Cc2ccccc2O)cc1", "Potency": "43.3 µM (active)"},
      {"smiles": "O=C1CCCCCCCCCCC1", "Potency": "inactive"},
      {"smiles": "CC(C=O)Cc1ccc(C(C)(C)C)cc1", "note": "(stereo not given)", "activity change, negative = inhibition": "-2.95% (inactive)"},
      {"smiles": "C[Si](C)(C)N[Si](C)(C)C", "Potency": "inactive"},
      {"smiles": "N[C@@H](Cc1cc(I)c(Oc2ccc(O)c(I)c2)c(I)c1)C(=O)O", "activity change, negative = inhibition": "5.8% (inactive)"},
      {"smiles": "CCCCC(=O)O", "Potency": "inactive"},
      {"smiles": "C=C(CC(=O)O)C(=O)O", "Potency": "inactive"},
      {"smiles": "CC(C)(C)NC[C@H](O)COc1nsnc1N1CCOCC1", "Potency": "inactive"},
      {"smiles": "CC(CN1c2ccccc2Sc2ccccc21)N(C)C", "note": "(stereo not given)", "Potency": "12.3 µM (active) and 27.3 µM (active) and 13.3 µM (active)"},
      {"smiles": "C1CCCNCC1", "Potency": "inactive"},
      {"smiles": "COc1c(Cl)ccc(Cl)c1C(=O)O", "Potency": "inactive"},
      {"smiles": "CO[Si](CCCNCCN)(OC)OC", "Potency": "8.76 µM (active) and inactive"},
      {"smiles": "O=[N+]([O-])c1ccccc1C(F)(F)F", "Potency": "inactive"},
      {"smiles": "Cc1nnc(NS(=O)(=O)c2ccc(N)cc2)s1", "Potency": "inactive"},
      {"smiles": "COc1c2ccoc2cc2oc(=O)ccc12", "Potency": "inactive"},
      {"smiles": "Cc1cccc(C)c1[N+](=O)[O-]", "Potency": "inactive and 24.3 µM (active)"},
      {"smiles": "c1cnc2c(c1)ccc1cccnc12", "Potency": "inactive"},
      {"smiles": "COc1cc(NC(=O)CC(C)=O)c(OC)cc1Cl", "Potency": "inactive"},
      {"smiles": "CC(=O)Nc1ccc(CC(=O)O)cc1", "Potency": "inactive"}
    ]}
  ]
}
